{"source": "the supplement of paper PMC6555819", "data": [{"system": "RARa homodimer (NR concentration 270 nM)", "test": "PBM binding z-score (relative to random genomic background probes); higher = stronger binding; sequences stand for … in GC…GCGATTGACAGCGTAGAATGAAGG", "in_short": "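Binding z-scores take random background probes as their reference. They come from custom Agilent 4×180K protein-binding microarrays incubated 1 h with ligand-free nuclear receptor dimers, with antibodies against each partner (one per run) detecting binding. Scanned fluorescence was regression-normalized.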", "values": [{"sequence": "TGTCAAAGTTCAAAGGTAATGTAAGTATCCACAC", "PBM binding z-score": 1.41}, {"sequence": "GCTTGTAGATCTAGGTTAAGAAAGACTAAGCTAA", "PBM binding z-score": -0.0444}, {"sequence": "TCTAGTTGGTCACGGAGGTCACATACGACGGGTA", "PBM binding z-score": 1.16}, {"sequence": "TGAATGAGGTTAAAGATCAGCGAACGTGGCGTCG", "PBM binding z-score": -0.162}, {"sequence": "TCTTGTACATCAATAGAGGTTAAGAAAGTGCGCT", "PBM binding z-score": 0.123}, {"sequence": "GGAACGCGGGCAAGTTGATAGCAGAGTTTGATGG", "PBM binding z-score": -1.25}, {"sequence": "AGTCAAAGTTCAGGACGAGGTAACGGAAAGCACG", "PBM binding z-score": 0.344}, {"sequence": "ACAGACAGGTGAGAGAAGGTAACTCAGCTGGACG", "PBM binding z-score": -0.00725}, {"sequence": "TCATATAGGTAAATGCTAGGGGAAAGTCCGATCT", "PBM binding z-score": 1.4}, {"sequence": "CCTTACGGGTCACTCCAGGTTATTGCATCGGAGT", "PBM binding z-score": 1.23}, {"sequence": "GCAGACAGGAGAAACGCAGGTAACTCAGGGTGGC", "PBM binding z-score": -1.26}, {"sequence": "CCGAGTACGTTATGGGGCATTCAGGCAACGGTGA", "PBM binding z-score": -0.162}, {"sequence": "TCGAGTAGGCTAGTCGGGGCATTCAGCCAACATA", "PBM binding z-score": -1.18}, {"sequence": "CCAGACAGGTGAAAGGTAACTCAGTCTGGTACGC", "PBM binding z-score": 0.208}, {"sequence": "CTCGAAAGGTCGGTTGAGGTGAGGATACGGATAA", "PBM binding z-score": 0.262}, {"sequence": "TTACCAAGGTGAAGGTAGTTGATCCCTCTGTAGA", "PBM binding z-score": -0.156}, {"sequence": "CCGACCGGGGCATAAGGTTACCATAAGCCAGCCC", "PBM binding z-score": -0.565}, {"sequence": "CATACAGGGTCAGCTCGGCCAGAGTAGGGACGGC", "PBM binding z-score": 0.394}, {"sequence": "ACTTGTTGGTCAGCTGAGGTCACACACAATTCGG", "PBM binding z-score": 0.13}, {"sequence": "CCTGCTAGGTAATGGTCAGCTAATCTACAGTATG", "PBM binding z-score": 0.217}, {"sequence": "CGTCCAGGGTCATAGGAGGTCAGTGAAGACAGAT", "PBM binding z-score": 2.39}, {"sequence": "CCTTACGGTTCACTCCAGGTTATAGCATCGGAGT", "PBM binding z-score": 1.57}, {"sequence": "AGTCAGAGTTCAGGACGAGGTAACGTAAAGCACG", "PBM binding z-score": 0.511}, {"sequence": "TCAGACAGGCGAAGGTAACTCAGGTACGCAGTCG", "PBM binding z-score": -0.553}, {"sequence": "CGCCCAAGGTCAGAGAGGTCAGTGAATGCCGAGT", "PBM binding z-score": 3.01}, {"sequence": "GCATATAGGTAATACAAAGTGAAAGTCCGATTGT", "PBM binding z-score": 0.391}, {"sequence": "CGAACTAGATCATCCAGGACAGTGAATACATTGA", "PBM binding z-score": 1.19}, {"sequence": "CTACCAAGGTGAACAAGGTGGTTGATTACTATTC", "PBM binding z-score": 0.0119}, {"sequence": "ACATACGGGTCAACGAGGTTATAGCACGCGTATA", "PBM binding z-score": 1.03}, {"sequence": "CGTCCAAGGTCAAGGTCAGTAAAAGAGACTCGAA", "PBM binding z-score": 3.01}, {"sequence": "GCGACTGGGGCATCAGCAGGTAACCATAACTTAA", "PBM binding z-score": -0.479}, {"sequence": "ATATGTAGATTAGCTGGGGTCATTCAGACTAGGC", "PBM binding z-score": 1.07}, {"sequence": "ACTAGTTGGTCAGCTGAGGTCCCACACAATTCGG", "PBM binding z-score": -0.0479}, {"sequence": "AGAGTGAGGTTATACGTAGATCAGGGAAGAAAGT", "PBM binding z-score": 1.14}, {"sequence": "GCTAGCAGGCCATTTGGGGCACTCAATGACGGGC", "PBM binding z-score": -1.06}, {"sequence": "GCTAGTTGGTCAGGAAAAGGTCACACACCGGTCG", "PBM binding z-score": 3.68}, {"sequence": "CCGACTGGGGCATAAGGTTACCACAAGCCAGCCC", "PBM binding z-score": -0.43}, {"sequence": "ACTAGTTGGTCAGCAGAGGTCACACACAATTCGG", "PBM binding z-score": 2.56}, {"sequence": "TCTTGTAGATCAAAGGTTAAAAAAGCCGAAGCCT", "PBM binding z-score": 0.327}, {"sequence": "CCGACTGGTGCATAAGGTTACCATAAGCCAGCCC", "PBM binding z-score": 0.243}]}]}
